Most compounds without a hit are left out; they make up all but 7.3% or so of the library.
NPC1 prom act: qHTS Assay for NPC1 Promoter Activators; Huh7 NPC1 promoter luciferase reporter, 24 h; Potency, µM (titrated, usually from 9.22 µM), usual class: activators; 320,000 compounds, 2.4% hits; further: nearly all actives have a fitted effect of over 60% in size
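Luciferase expression driven by the NPC1 promoter was measured in stably transfected Huh7 cells after a 24 h compound incubation, using a luciferase reagent and a luminescence read.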
SMN2 splice up: qHTS Assay for Enhancers of SMN2 Splice Variant Expression | HEK293 SMN2-luciferase splicing reporter, luminescence, 30-36 h | Potency, µM (top dose mostly 46.1 µM), most hits filed as activators | 210,000 compounds, 2.8% hits | AID 1458, 2008; further: nearly all actives have a fitted effect of over 55% in size
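HEK293 cells carry an SMN2 minigene-luciferase reporter in which exon 7 inclusion puts luciferase in frame. Cells were seeded at 2000 cells/well, attached for 10-12 hours, then exposed to compounds for 30-36 hours at 37C before ONE-Glo luminescence.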
ELG1 genotox: qHTS screen for small molecules that induce genotoxicity in human embryonic kidney (HEK293T) cells expressing luciferase-tagged ELG1 | HEK293T ELG1-luciferase reporter, luminescence, 16 h | Potency, µM (highest dose often 46 µM), hits mostly activators | 330,000 compounds, 1.3% hits | AID 504466, 2011; further: nearly all actives have a fitted effect of over 60% in size
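Step 1: seed 2,000 HEK293T ELG1-luciferase cells per well. Step 2: add compound or DMSO, incubate 16 hr at 37 °C. Step 3: ONE-Glo, 30 min at room temperature, read luminescence.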
FLuc modulator: qHTS profiling assay for firefly luciferase inhibitor/activator using purifed enzyme and Km concentrations of substrates (counterscreen for miR-21 project). purified FLuc, Km substrates, luminescence inhibition. Potency, µM (titrated, usually from 57.5 µM), usual class: inhibitors. 360,000 compounds, 6.9% hits. AID 588342, 2011; further: nearly all actives have a fitted effect of over 55% in size
Target sequence (P08659 whole entry, looked up): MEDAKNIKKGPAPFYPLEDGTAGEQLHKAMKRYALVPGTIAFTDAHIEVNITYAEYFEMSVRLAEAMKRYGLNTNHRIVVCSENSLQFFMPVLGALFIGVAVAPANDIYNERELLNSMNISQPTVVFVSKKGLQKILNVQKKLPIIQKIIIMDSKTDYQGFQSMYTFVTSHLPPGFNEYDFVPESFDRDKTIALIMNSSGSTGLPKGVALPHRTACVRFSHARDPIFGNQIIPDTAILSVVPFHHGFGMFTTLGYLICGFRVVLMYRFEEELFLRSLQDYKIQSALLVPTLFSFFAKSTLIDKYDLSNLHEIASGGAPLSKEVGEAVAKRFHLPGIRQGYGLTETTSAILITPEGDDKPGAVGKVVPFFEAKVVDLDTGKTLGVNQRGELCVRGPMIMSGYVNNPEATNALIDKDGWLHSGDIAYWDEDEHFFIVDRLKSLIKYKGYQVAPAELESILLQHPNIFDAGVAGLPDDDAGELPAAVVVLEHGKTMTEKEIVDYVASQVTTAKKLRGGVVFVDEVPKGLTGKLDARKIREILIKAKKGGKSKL
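Purified P. pyralis luciferase (10nM final) with 10uM D-luciferin and 10uM ATP (Km levels) in 50mM Tris acetate pH 7.5, 10mM Mg acetate, 0.01% Tween-20, 0.05% BSA; qHTS 6-point titration, ~60 µM downward; luminescence read.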
KinaseGlo FLuc: Counterscreen for Luciferase (Kinase-Glo TM) Inhibition | Luciferin 4-monooxygenase (Photuris pensylvanica), Q27757 | AID 1379, 2008 | Kinase-Glo luciferase, ATP luminescence, 8 min | Potency, µM (top dose mostly 38.3 µM), usual class: inhibitors | 200,000 compounds, 0.28% hits; further: nearly all actives have a fitted effect of over 60% in size
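Substrate mix (final 50 mM imidazole pH 7.2, 50 mM KCl, 7 mM MgCl2, 10 uM ATP, 0.01% Tween 20, 0.05% BSA) plus pin-tool compound, then Kinase-Glo detection mix; 8 min ambient, luminescence read.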
Rab9 promoter act: qHTS Assay for Rab9 Promoter Activators; 320,000 compounds, 2.8% hits; Potency, µM (titrated, usually from 9.22 µM), most hits filed as activators; AID 485297, 2010; Huh7 Rab9 promoter-luciferase reporter, luminescence, 24 h; further: nearly all actives have a fitted effect of over 60% in size
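Stable Rab9-luc Huh7, 1500 cells/well, 2 h settle; cmpd in DMSO, 24 h, 37 °C/5% CO2; luciferase reagent 10 min RT; luminescence.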
Numbers stand for hits; - = inactive; ? = inconclusive; . = no result shown; [ ] = remark or other dose. The call rests on the fitted dose curve; in most records, active means well fitted curve in the direction sought with a large enough effect; inconclusive means small, poorly fitted or top-dose-only effect, or another doubt; inactive means no such curve, though single readings can be large; an effect the other way counts as inactive or inconclusive.

SMILES | NPC1 prom act | SMN2 splice up | ELG1 genotox | FLuc modulator | KinaseGlo FLuc | Rab9 promoter act
O=C(O)c1ccc(NC(=O)c2ccccc2NC(=O)c2ccccc2Cl)cc1 | - | . | - | 19µM | . | -
Cc1cccc(C(=O)N/N=C/c2ccc(OC3CSC3)cc2)c1 | - | - | - | 11µM | - | -
CC/C(C)=N\Nc1nc(-c2cc3cc(OC)ccc3oc2=O)cs1 | ? | . | - | 17µM | . | ?
Cc1cc(C(=O)Cn2nc(C(=O)O)c3ccccc3c2=O)c(C)n1-c1ccccc1 | - | - | ? | 0.95µM | - | ?
Cc1ccc(NC(=O)NC2CCCCC2)cc1Cl | 3.2µM | 13µM | 3.7µM | ? | - | ?
Cc1ccc(C(=O)Nc2ccc(N3CCN(S(C)(=O)=O)CC3)cc2)cc1C | - | . | - | - | - | -
COc1ccc(C(=O)N2c3ccccc3C(=O)OC2c2ccc3c(c2)OCO3)cc1 (stereo unspecified) | ? | 12.6µM | - | 19µM | - | ?
CCN1C(=O)c2ccc(-c3nc4ccccc4c(=O)o3)cc2C1=O | - | . | - | - | . | -
COc1ccc(OC)c(NC(=O)C(=S)NC2CCCCC2)c1 | - | - | - | ? | - | -
O=C(Nc1ccc(Cl)cc1)N1CCC(c2ccccc2)C1 (stereo unspecified) | 1.6µM | 13µM | ? | 3.8µM | - | 1.1µM
Cc1ccc(C(=O)Nc2nc(-c3ccccn3)cs2)o1 | - | . | - | 19µM | . | -
CCCCCCCCCCCCCCCCCCc1ccc(C(=O)/C=C/C(=O)O)cc1 | . | - | . | . | . | .
O=C(/C=C/c1ccc2c(c1)OCO2)c1ccccc1 | . | - | . | . | - | .
COCCn1c(CNC(=O)c2ccccc2C)nc2cccnc21 | . | . | . | - | . | .
O=C(c1ccco1)N1CCN(c2nc3c(F)cc(F)cc3s2)CC1 | . | . | . | 24µM | . | .
CN1C(=O)/C(=C2\SC(N3CCCCCC3)=NC2=O)c2ccccc21 | ? | - | ? | 2.69µM | - | 3.55µM
COc1cc(NCc2ccc3nc(N)nc(N)c3c2C)cc(OC)c1OC | . | . | . | . | - | .
O=C(/C=C/c1ccc(NC(=O)c2ccccc2-c2ccccc2C(=O)O)cc1)c1ccccc1 | - | . | - | 19µM | . | -
Nc1n[nH]c(N)c1N=Nc1cccc(C(F)(F)F)c1 | - | . | - | - | . | -
Cc1cccc(-n2ncc3c(NC4CCCC4)ncnc32)c1 | . | . | . | 3.01µM | . | .
CN1CCc2c(sc(NC(=O)c3ccc4ccccc4c3)c2C(N)=O)C1 | ? | . | 10µM | 2.7µM | . | ?
CCOC(=O)CCSc1nc(C)c2cc(OC)ccc2n1 | ? | - | ? | 13µM | - | ?
CCOC(=O)CNC(=O)c1ccc(OCC(F)(F)F)cc1 | ? | 12.6µM | - | ? | ? | 2µM
COc1cc(-c2nc(-c3ccc(C)nc3OC)no2)cc(OC)c1OC | - | - | - | - | - | -
COc1ccc(OC)c(/C=N/NC(=O)c2ccncc2)c1 | - | . | - | - | . | -
SMILES | NPC1 prom act | SMN2 splice up | ELG1 genotox | FLuc modulator | KinaseGlo FLuc | Rab9 promoter act
CCOC(=O)c1ccc(Nc2ncccc2[N+](=O)[O-])cc1 | 2.5µM | . | ? | 7.6µM | - | 1µM
N#Cc1ccccc1CSc1nc2ccc(NC(=O)c3ccccc3C(=O)O)cc2s1 | - | . | - | ? | - | -
CSc1nc(N)c2ncn([C@@H]3O[C@H](COP(=O)(O)OP(=O)(O)O)C(O)[C@H]3O)c2n1 (stereo partly specified) | - | . | . | . | . | -
CC#C[C@]1(O)CC[C@H]2C3CCC4=CC(=O)CCC4=C3[C@@H](c3ccc(N(C)C)cc3)C[C@@]21C (stereo partly specified) | . | - | . | . | - | .
S=C(Nc1ccc2nsnc2c1)NC1CCCCC1 | - | ? | - | 21.3µM | - | -
CCOc1ccc(C(=O)NCC2OCCc3ccccc32)cc1 (stereo unspecified) | - | - | - | 17µM | - | -
Cc1cc(/C=C(\C#N)C(=O)Nc2ccccc2)c(C)n1-c1ccc2c(c1)OCO2 | - | - | - | 11µM | - | -
O=C(NC(=S)Nc1ccc(Br)cc1)C1CCC1 | - | . | ? | 19µM | . | -
O=C(Cc1ccc(Cl)cc1)Nc1ccccc1C(=O)Nc1ccc(C(=O)O)cc1 | - | - | - | - | - | -
CC(=O)N1N=C(c2ccc(Cl)cc2)CC1c1ccc([N+](=O)[O-])cc1 (stereo unspecified) | - | . | - | - | . | -
C=CCNC(=O)c1cc(-c2cccs2)on1 | . | . | . | 13.5µM | . | .
Nc1c(-c2ccccc2)c(CN2CCOCC2)nn1-c1ccccc1 | - | - | - | - | - | -
O=c1c(-c2ccccc2)c[nH]n1-c1cccc([N+](=O)[O-])c1 | ? | . | - | 15µM | - | ?
Cc1ccc(CNc2nc3ccccc3n2C)o1 | ? | . | ? | ? | . | 2µM
COc1cccc(CNC(=O)c2c(C)oc3nc(C)nc(N4CCOCC4)c23)c1 | . | . | . | - | . | .
O=c1c(-c2ccc(O)cc2)coc2cc(OC3OC(CO)C(O)C(O)C3O)ccc12 (stereo unspecified) | 3.2µM | ? | 16µM | ? | - | ?
CN(C)c1ccc(C=C2C(=O)OC(C)(C(C)(C)C)OC2=O)cc1 (stereo unspecified) | - | - | - | 9.5µM | - | -
Cc1ccc2c(=O)cc(C(=O)Nc3nnc(CC(C)C)s3)oc2c1C | . | - | . | ? | . | .
O=C(CC(Nc1ccccc1)c1ccc(F)cc1)c1ccccc1 (stereo unspecified) | - | - | ? | ? | - | -
COc1cccc(CS(=O)(=O)c2nnnn2-c2ccccc2)c1 | . | - | . | . | - | .
COc1ccc(/C=C/C(=O)NNC(=O)c2ccncc2)c(OC)c1 | - | . | - | 13µM | . | -
COc1cc2c(cc1NC(=O)C(C)Sc1nc3ccccc3n1C)oc1ccccc12 (stereo unspecified) | - | - | - | - | - | -
CC(C)C/C=C1\CCc2c([nH]c3ccccc23)C1=O | - | . | ? | ? | - | 2.8µM
COc1ccc2nc(N(Cc3cccnc3)C(=O)c3ccco3)sc2c1 | . | . | . | 17µM | . | .
FC(F)(F)c1ccc(NC(=S)NC2CCCCC2)cc1 | - | 15.8µM | - | ? | - | -
SMILES | NPC1 prom act | SMN2 splice up | ELG1 genotox | FLuc modulator | KinaseGlo FLuc | Rab9 promoter act
Fc1ccc2c(Cl)c(-c3nnc(-c4cccs4)o3)sc2c1 | 1.4µM | 4.5µM | 0.65µM | 0.19µM | - | 0.56µM
Clc1ccc(-c2nc3sccn3c2/C=N/OCc2ccc(Cl)c(Cl)c2)cc1 | . | - | . | . | . | .
N#Cc1ccc(CO/N=C/c2ccccc2)cc1 | ? | ? | ? | 24µM | - | ?
O=S(=O)(CCc1nc2ccccc2[nH]1)c1ccc(Cl)cc1 | - | - | - | - | - | -
Cc1cccc(NC(=O)CSc2nnc(N)s2)c1 | . | ? | . | - | . | .
C=C(C)C(=O)/C=C/c1ccc(C(F)(F)F)cc1 | . | - | . | . | - | .
Cc1ccc(NC(=O)c2ccc(NC(=O)C3CCCCC3C(=O)O)cc2)cc1 (stereo unspecified) | - | . | - | 17µM | . | -
N#C/C(=C\c1ccc(O)c(O)c1)C(=O)NCCCCc1ccccc1 | . | . | . | . | - | .
